Structures can show the parent of a compound that is named as a salt. ± gives the uncertainty stated by the source.
What follows are compounds tested on THP-1 (assay: CD54 surface expression induction over DMSO control (% over DMSO); higher = stronger dendritic cell activation). Conditions: exposure time: 24 h.
Method: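 hCLAT-like CD54 and CD86 surface expression on THP1 cells after 24 h exposure at a single concentration (highest non-cytotoxic concentration, or 100-200 µM if not cytotoxic). Flow cytometry (iQue) was run on 5,000 live cells.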
In the case of `CCCCCCCCCCCC(=O)NCCCN(C)C` [N-[3-(Dimethylamino)propyl]dodecanamide] (200 µM), the “CD54 surface expression induction” value is reported as 14.4 ± 11. For `C=CC(=O)OCCCCCCOC(=O)C=C` [1,6-Hexanediol diacrylate] (100 µM), the “CD54 surface expression induction” value was -4.54 ± 2.9. For `O=C(CS)Nc1ccccc1` [Thioglycolic acid anilide] (300 µM), the “CD54 surface expression induction” value was 24 ± 1.8. In the case of `O=C(O)c1cccnc1Nc1cccc(C(F)(F)F)c1` [Niflumic acid] (100 µM), the “CD54 surface expression induction” value is reported as -11.5 ± 10. In the case of `COc1cccc2c1C(=O)c1c(O)c3c(c(O)c1C2=O)C[C@@](O)(C(=O)CO)C[C@@H]3O[C@H]1C[C@H](N)[C@H](O[C@@H]2CCCCO2)[C@H](C)O1` [Pirarubicin*] (10 µM), the “CD54 surface expression induction” value is reported as 263 ± 46. For `N=C(N)NN=C(/C=C/c1ccc([N+](=O)[O-])o1)/C=C/c1ccc([N+](=O)[O-])o1` [Nitrovin] (10 µM), the “CD54 surface expression induction” value was 76.1 ± 15. `CN(C)c1ccc(C(=C2C=CC(=[N+](C)C)C=C2)c2ccccc2)cc1` [Malachite green oxalate*] (10 µM) was tested, and the “CD54 surface expression induction” value was 132 ± 20. For `CCCCCCCCCCCCO` [1-Dodecanol] (100 µM), the “CD54 surface expression induction” value was 9.85 ± 8.8. In the case of `Cc1ccc2c(c1[N+](=O)[O-])C(=O)c1ccccc1C2=O` [2-Methyl-1-nitroanthraquinone] (10 µM), the “CD54 surface expression induction” value is reported as 4.18 ± 2.8. For `O=C(/C=C/C=C/c1ccc2c(c1)OCO2)N1CCCCC1` [Piperine] (100 µM), the “CD54 surface expression induction” value was 0.08 ± 0.77. In the case of `COc1ccc(C(=O)/C(Br)=C\C(=O)O)cc1` [Cytembena] (200 µM), the “CD54 surface expression induction” value is reported as 62.5 ± 6.9. For `O=C(NS(=O)(=O)/C=C/c1ccccc1)c1ccc(F)cc1Cl` (200 µM), the “CD54 surface expression induction” value was 1.54 ± 2.2. For `O=C1c2ccccc2C(=O)C1c1ccc2ccccc2n1` [D & C Yellow II] (10 µM), the “CD54 surface expression induction” value was -4.43 ± 3.6. In the case of `C=CC(=O)OCCn1c(=O)n(CCOC(=O)C=C)c(=O)n(CCOC(=O)C=C)c1=O` (10 µM), the “CD54 surface expression induction” value is reported as 3.33 ± 5.3. `CC(C)(C)c1cc(O)ccc1O` [tert-Butylhydroquinone] (100 µM) was tested, and the “CD54 surface expression induction” value was 48.9 ± 12. In the case of `COC(=O)Nc1nc2ccc(C(=O)C3CC3)cc2[nH]1` [Cyclobendazole] (100 µM), the “CD54 surface expression induction” value is reported as -7.19 ± 4.8. For `COc1cccc2c1C(=O)c1c(O)c3c(c(O)c1C2=O)C[C@@](O)(C(=O)CO)C[C@@H]3O[C@H]1C[C@H](N)[C@H](O)[C@H](C)O1` [Doxorubicin*] (10 µM), the “CD54 surface expression induction” value was 187 ± 27. For `Cc1c2ccccc2c(C)c2c1ccc1ccccc12` [7,12-Dimethylbenzanthracene] (10 µM), the “CD54 surface expression induction” value was -22 ± 12. `Clc1ccc(C(Cn2ccnc2)OCc2ccc(Sc3ccccc3)cc2)c(Cl)c1` (stereo not given) [Fenticonazole nitrate] (100 µM) was tested, and the “CD54 surface expression induction” value was 21.1 ± 8.7. In the case of `O=C(N/N=C/c1ccccc1O)c1ccncc1` [Salinazid] (10 µM), the “CD54 surface expression induction” value is reported as 17.1 ± 8.6. In the case of `C=C(C)C(=O)Nc1ccc(Cl)c(Cl)c1` [Chloranocryl] (100 µM), the “CD54 surface expression induction” value is reported as 0.25 ± 0.41. With `CCCCCCCCCCC=CC1CC(=O)OC1=O` (stereo not given) [3-(Dodecenyl)dihydro-2,5-furandione] (200 µM) the “CD54 surface expression induction” value was 16 ± 37. `O=[N+]([O-])c1cc(N(CCO)CCO)ccc1NCCO` (200 µM) was tested, and the “CD54 surface expression induction” value was 3.92 ± 4.8. In the case of `CC(C)=CCC1C(=O)N(c2ccccc2)N(c2ccccc2)C1=O` [Feprazone] (200 µM), the “CD54 surface expression induction” value is reported as 62.3 ± 3. For `COC(=O)Nc1nc2cc(Sc3ccccc3)ccc2[nH]1` [Fenbendazole] (100 µM), the “CD54 surface expression induction” value was -38.1 ± 4.2. With `C=CCOC(Cn1ccnc1)c1ccc(Cl)cc1Cl` (stereo not given) [Imazalil sulfate] (100 µM) the “CD54 surface expression induction” value was 11.6 ± 11. `CC(C)CCCCCCCOC(=O)c1ccc(C(=O)OCCCCCCCC(C)C)c(C(=O)OCCCCCCCC(C)C)c1` [Triisodecyl trimellitate] (163 µM) was tested, and the “CD54 surface expression induction” value was 10.7 ± 46. For `CC(C)(C)c1ccc(S)cc1` [4-tert-Butylbenzenethiol] (200 µM), the “CD54 surface expression induction” value was 38.6 ± 14. `Nc1cc(Cl)c(O)c(Cl)c1` [4-Amino-2,6-dichlorophenol] (100 µM) was tested, and the “CD54 surface expression induction” value was 18 ± 2. With `CC(=O)C1(C)CC2=C(CCCC2(C)C)CC1C` (stereo not given) (100 µM) the “CD54 surface expression induction” value was 4.57 ± 4.8. With `CCCCCCCCCCCCCC[N+](C)(C)C` [Tetradonium bromide] (10 µM) the “CD54 surface expression induction” value was 17.7 ± 3.4. With `CCN(CC)CCSC(=O)C(c1ccccc1)c1ccccc1` [Thiphenamil] (200 µM) the “CD54 surface expression induction” value was 99.2 ± 12. `CC(C)C[C@H](NC(=O)[C@H](Cc1ccccc1)NC(=O)c1cnccn1)B(O)O` [Bortezomib] (10 µM) was tested, and the “CD54 surface expression induction” value was 28.8 ± 9.9. With `O=C1OC(OC(=O)c2cccnc2Nc2cccc(C(F)(F)F)c2)c2ccccc21` (stereo not given) [Talniflumate] (100 µM) the “CD54 surface expression induction” value was 1.7 ± 0.62. For `c1ccc(CCNc2nc(-c3ccccc3)cs2)cc1` [Fanetizole] (200 µM), the “CD54 surface expression induction” value was -4.51 ± 4.3. With `Cc1ccc(O)c(-n2nc3ccccc3n2)c1` [2-(2H-Benzotriazol-2-yl)-4-methylphenol] (100 µM) the “CD54 surface expression induction” value was 3.46 ± 3.3. With `CO[C@@H]1[C@H](OC(=O)/C=C/C=C/C=C/C=C/C(=O)O)CC[C@]2(CO2)[C@H]1[C@@]1(C)O[C@@H]1CC=C(C)C` [Fumagillin] (100 µM) the “CD54 surface expression induction” value was 4.2 ± 4.4. In the case of `CC(C)(C)OC(=O)c1ccc(O)cc1` [tert-Butyl 4-hydroxybenzoate] (100 µM), the “CD54 surface expression induction” value is reported as 1.75 ± 0.96. `O=C(O)c1cn(C2CC2)c2cc(N3CCNCC3)c(F)cc2c1=O` [Ciprofloxacin] (100 µM) was tested, and the “CD54 surface expression induction” value was -14.9 ± 5.8. In the case of `CCN(CC)c1ccc(C(=O)c2ccccc2C(=O)O)c(O)c1` [2-[4-(Diethylamino)-2-hydroxybenzoyl]benzoic acid] (10 µM), the “CD54 surface expression induction” value is reported as -5.88 ± 5.
